Experimental findings from PubChem BioAssay (Tox21) are described below.

Inconclusive results are not listed. A call without a number means that no potency is given here. Unmarked numbers belong to inactive results. The source made the active and inactive calls. Calls come from the whole dose curve.
Potency is the fitted concentration of half-maximal effect.

The assay can be described thus: Nuclear factor erythroid 2-related factor 2/antioxidant responsive element (Nrf2/ARE) small molecule agonists: luciferase reporter gene qHTS assay in human keratinocytes (AID 1919969). Note: nearly all actives have a fitted effect of over 35% in size. To be noted: KeratinoSens HaCaT ARE-luciferase, luminescence, 24 h; series mostly up to 92.4 µM. From the text: National Center for Advancing Translational Sciences [NCATS]
Division of Preclinical Innovation [DPI]
U.S. Environmental Protection Agency [EPA]
National Institutes of Environmental Health Sciences [NIEHS]
National Toxicology Program [NTP]
U.S. Food and Drug Administration [FDA]
Oxidative stress has been implicated in the pathogenesis of a variety of diseases ranging from cancer to neurodegeneration. The antioxidant response element (ARE) signaling pathway plays an important role in the amelioration of oxidative stress. The KeratinoSens (Givaudan, Switzerland) is an in vitro test method which quantifies luciferase induction as a measure of activation of Keap1-Nrf2-antioxidationt/electrophile response element (ARE) dependant pathway in HaCaT human keratinocytes stably transfected with a selectable plasmid. The KeratinoSens assay is a cell-based assay with a reporter cell line to detect potential skin sensitizers by their ability to induce the Nrf2/ARE-response. The activation of the report gene under culture conditions can be detected by ONE-Glo Luciferase Assay System (Promega, Madison, WI). This cell line has been used to screen the Tox21 10K compound library to identify agonists that induce oxidative stress. The cytotoxicity of the Tox21 compound library against the KS-ARE cell line was tested in parallel by measuring the cell viability using CellTiter- Fluor assay system (Promega, Madison, WI) in the same wells.
HaCaT derived cell line KeratinoSens were dispensed at 1,500 cells/5uL/well in 1536-well white wall/solid bottom plates using a Multidrop Combi (ThermoFisher Scientific, Waltham, MA) dispenser. After the assay plates were incubated at 37 C/5% CO2 for 5 h, 23 nL of compounds dissolved in DMSO, positive controls or DMSO only was transferred to the assay plate by a pintool workstation (Kalypsys, San Diego, CA). The plates were incubated at 37 C/5% CO2 for 23 h, followed by addition of 1uL/well of CellTiter-Fluor reagent into the assay plates using a Flying Reagent Dispenser (Aurora Discovery, San Diego, CA) for cell viability readout that measures cytotoxicity. After 1 h incubation at 37 C/5% CO2 the fluorescence intensity was measured using a ViewLux (PerkinElmer, Shelton, CT) plate reader. Then 4uL/well of One-Glo were added using a Flying Reagent Dispenser. After the plates were incubated at room temperature for 30 min, the luminescence intensity in the assay plates was measured using ViewLux plate reader.
Regarding `CCOc1ccccc1N`, the Potency entry is “inactive”.
For the molecule `CCN(CCO)CCCC(C)Nc1ccnc2cc(Cl)ccc12` (stereo not given), the activity, positive = activation was -5.51% [at 8.39 µM].
Turning to `CC1=C(CC=O)C(C)(C)CCC1`, the Potency result is “inactive”.
For `CCCCCCCCCCCCS(=O)(=O)Cl`, the activity, positive = activation was -14% [at 19 µM].
In the case of `Clc1cc(Cl)c(-c2c(Cl)c(Cl)cc(Cl)c2Cl)cc1Cl`, the Potency entry is “inactive”.
Turning to `CC(C)(C)N(CCO)CCO`, the Potency entry is “inactive”.
On the same count and under the same terms, the entry for `O=C1c2ccccc2C(=O)N1CO` is “inactive”; for `CN1CCCCC1CCN1c2ccccc2Sc2ccc(S(C)=O)cc21` (stereo not given) it is “inactive”; for `CC(C(=O)O)c1ccc(C(=O)c2ccccc2)s1` (stereo not given) it is “inactive”.
The same measure, in the same setting: as for `Cc1ccccc1C(=O)Nc1ccc(C(=O)N2CCCC(N(C)C)c3ccccc32)cc1` (stereo not given), the entry is “inactive”; as for `CCOC(=O)[C@H](CCc1ccccc1)N[C@@H](C)C(=O)N(CC(=O)O)C1Cc2ccccc2C1`, “inactive”.
Same read-out and setting: the entry for `NS(=O)(=O)c1cc(C(=O)NN2C[C@H]3[C@H]4CCC(C4)[C@H]3C2)ccc1Cl` is “inactive”.
Turning to `O=CCCc1ccccc1`, the Potency result is “inactive”.
On the same count and under the same terms, the entry for `C[Si]1(C)O[Si](C)(C)O[Si](C)(C)O1` is “inactive”.
For `COc1ccc2sc(C(=O)Nc3nnn[nH]3)c(OC(C)C)c2c1`, the Potency is 24.2 µM (active).
Same read-out and setting: as for `CC(=O)N(CC(O)CN(C(C)=O)c1c(I)c(C(=O)NCC(O)CO)c(I)c(C(=O)NCC(O)CO)c1I)c1c(I)c(C(=O)NCC(O)CO)c(I)c(C(=O)NCC(O)CO)c1I` (stereo not given), the entry is “inactive”.
In the case of `O=C(O)c1ccccc1NCCc1ccccc1`, the Potency result is “inactive”.
Regarding `O=C(O)P(=O)(O)O`, the Potency result is “inactive”.
Still for that read-out and setting: as for `CCC(C)(C)C(=O)O`, the entry is “inactive”.
On the same count and under the same terms, as for `CC(C)OCC1CO1` (stereo not given), the figure is 30.5 µM (active); as for `C=CC1CC2C=CC1C2` (stereo not given), “inactive”.
Take `Nc1ccc(S(=O)(=O)Nc2ccnn2-c2ccccc2)cc1`: the activity, positive = activation is 4.54% [at 19 µM].
For `CC(CC(C#N)(c1ccccc1)C(C)C)N(C)C` (stereo not given), the Potency entry was “inactive”.
For the molecule `O=S(O)O`, the activity, positive = activation was -3.64% [at 19 µM].
For `NCC(=O)CCC(=O)O`, the Potency entry is “inactive”.
On the same count and under the same terms, the entry for `COCCCN1CCC(NC(=O)c2cc(Cl)c(N)c3c2OCC3)CC1` is “inactive”.
As to `CCCCNc1ccc(NCCCC)c2c1C(=O)c1ccccc1C2=O`, the activity, positive = activation is 14.7% [at 19 µM].
As for `CC(=O)CCCCn1c(=O)c2c(ncn2C)n(C)c1=O`, the Potency result was “inactive”.
Still for that read-out and setting: the entry for `c1ccc(-c2nn[nH]n2)cc1` is “inactive”; for `CNC(=O)c1cnn(-c2nc(N)c3ncn([C@@H]4O[C@H](CO)[C@@H](O)[C@H]4O)c3n2)c1` it is “inactive”; for `CC1(C)S[C@@H]2[C@H](NC(=O)Cc3ccccc3)C(=O)N2[C@H]1C(=O)O` (tested in a mixture with another compound) it is “inactive”.
Same read-out and setting: the entry for `CC(C)[N+](C)(C)CC(O)COc1cccc2ccccc12` (stereo not given) is “inactive”.
On the same count and under the same terms, the entry for `CCNC(=O)N1CCN(CCCC(c2ccc(F)cc2)c2ccc(F)cc2)CC1` is “inactive”; for `C/C=C/C(=O)CC` it is 10.5 µM (active); for `CC=C(Cl)Cl` it is “inactive”.
`Cc1cc(O)c(C)c(C)c1O`: the Potency entry was “inactive”.
On to `CCCCCCCCCCCc1ccccc1`, for which the Potency entry was “inactive”.
Consider `O=C(O)c1ccncc1`, for which the Potency result is “inactive”.
Still for that read-out and setting: the entry for `CC(C)OC(=O)C(C(=O)OC(C)C)=C1SC=CS1` is “inactive”.
Same read-out and setting: as for `CCCCC`, the entry is “inactive”.
